Laboratory results taken from PubChem BioAssay (NCI).
About 79,000 compounds went through this panel and 15% of them were active in at least one assay; those are over-represented in the sample as a whole. Activity calls are given as the source filed them. Cut-off read from the data, not from the text of the source: active = growth inhibition above about 70%; inactive = the rest.

Experiments:
[1] = NCI Yeast Anticancer Drug Screen. Data for the rad50 strain (AID 155);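 note: 0% = growth of vehicle-only cultures of the same strain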; conditions: S. cerevisiae rad50 strain growth inhibition; at 50.0 µM; active compounds read high
Procedure, shortened: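 Compounds were tested on a yeast strain with an engineered DNA damage repair alteration; the reported value is growth inhibition normalised to vehicle treatment.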

[2] = NCI Yeast Anticancer Drug Screen. Data for the mec2-1 strain (AID 157); conditions: S. cerevisiae mec2-1 strain, at 50.0 µM, active compounds read high
Procedure, shortened: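 Mutant yeast (mec2-1) grown with compound; growth inhibition relative to vehicle control reported.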

[3] = NCI Yeast Anticancer Drug Screen. Data for the sgs1 mgt1 strain (AID 161);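 note: 0% = growth of cultures given vehicle only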; conditions: S. cerevisiae sgs1 mgt1 strain, at 50.0 µM, active compounds read high
Procedure, shortened: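 This yeast growth screen uses a strain with defined DNA-repair lesions; compound-treated growth is compared with vehicle-treated growth.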

[4] = NCI Yeast Anticancer Drug Screen. Data for the cln2 rad14 strain (AID 165);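 note: 0% = growth equal to vehicle treated cultures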; conditions: S. cerevisiae cln2 rad14 strain, at 50.0 µM, active compounds read high
Procedure, shortened: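 Readout is yeast growth inhibition versus vehicle-treated controls, using a strain with cln2 and rad14 alterations exposed to compound.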

[5] = NCI Yeast Anticancer Drug Screen. Data for the bub3 strain (AID 167); conditions: S. cerevisiae bub3 mutant strain, at 50.0 µM, active compounds read high
Procedure, shortened: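 Growth of a checkpoint-deficient yeast mutant is measured after compound exposure. Values represent inhibition relative to vehicle.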

[6] = NCI Yeast Anticancer Drug Screen. Data for the mlh1 rad18 strain (AID 175); conditions: S. cerevisiae mlh1 rad18 strain growth inhibition; at 50.0 µM; active compounds read high
Procedure, shortened: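 Genetically defined yeast (DNA repair-deficient) exposed to compounds; growth inhibition determined relative to vehicle.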

Measured: growth inhibition

CC(C(=O)c1ccccc1)N(C)c1ccccc1 (stereo not drawn)
inactive: [1] 12.7% | [2] -5.35% | [3] -3.1% | [4] -36.8% | [5] -26% | [6] -1.65%

O=c1oc2c(-c3c(O)c(=O)oc4ccccc34)cc(O)cc2s1
inactive: [1] 10.3% | [2] 14.6% | [3] 22.9% | [4] 17.1% | [5] 10% | [6] 36%

CC(=O)NNc1nc(C)c(C(/C=C/c2cccc([N+](=O)[O-])c2)=N/NC(=S)NN)s1
inactive: [1] 5.85% | [2] -5% | [3] 2.2% | [4] 4.35% | [5] 12.4% | [6] 12.1%

N#C/C(N)=C(\C#N)N=CNc1ccc(N)cc1
inactive: [1] -32.8% | [2] -31.1% | [3] -22.2% | [4] 23% | [5] 1.4% | [6] -10.9%

O=C1c2ccccc2C(C2N=Nc3ccccc32)c2ccccc21 (stereo not drawn)
inactive: [1] 7.1% | [2] 5.15% | [3] 15.6% | [4] 26.1% | [5] 3.8% | [6] 6.2%

COC(=O)c1c(O)ccc(O)c1C(=O)OC
inactive: [1] -15.7% | [2] -18.4% | [3] -13.6% | [4] -16.6% | [5] -6.4% | [6] -21.6%

N#CC(c1ccccc1)N(CCc1ccccc1)C(=O)Oc1ccccc1 (stereo not drawn)
inactive: [1] -14.6% | [2] -19.6% | [3] -8.3% | [4] -18.2% | [5] -40.3% | [6] -30.9%

CCc1nc(N)nc(-c2nc(N)nc(CC)c2C)c1C
inactive: [1] 10.8% | [2] -2.4% | [3] -8.4% | [4] -7.8% | [5] -29.4% | [6] 15.8%

CCOC(=O)COS(=O)(=O)C(F)(F)F
inactive: [1] 21.6% | [2] -12.7% | [3] -11.4% | [4] 2.95% | [5] 3.5% | [6] -10.7%

CCN(CC)C(=O)C1C(C=C(C)C)C1(C)C (stereo not drawn)
inactive: [1] 6.95% | [2] 20.4% | [3] 12.2% | [4] 5.3% | [5] -10.1% | [6] 7.55%

NC1=CCNN1
inactive: [1] 8.7% | [2] -21.9% | [3] 4.1% | [4] 4.1% | [5] 11.3% | [6] 14.4%

Fc1nc2nc(C(F)(F)F)[nH]c2nc1F
inactive: [1] 15.8% | [2] -0.85% | [3] -23.9% | [4] -59.5% | [5] 0.85% | [6] 7.6%

CCn1c2ccc([N+](=O)[O-])cc2c2c([N+](=O)[O-])c(NC=O)ccc21
inactive: [1] 12.2% | [2] 15.2% | [3] -4.55% | [4] 17.6% | [5] 13.8% | [6] 28.2%

C(=N\NC1=NCCCN1)/c1ccc2ccccc2c1
inactive: [1] 4.45% | [2] 1.65% | [3] -13.8% | [4] -28.4% | [5] 0.05% | [6] 1.15%

NC(CCC(N)C(=O)c1ccccc1)C(=O)c1ccccc1 (stereo not drawn)
inactive: [1] -12.2% | [2] -7.75% | [3] 4.35% | [4] 6.8% | [5] -8.8% | [6] 11.7%

S=C(N/N=C\c1ccc(Cl)cc1Cl)Nc1ccc2cn[nH]c2c1
inactive: [1] 20% | [2] 17.2% | [3] 28.2% | [4] -38% | [5] 2% | [6] 31.8%

C=C1CN=C(Nc2ccc(F)cc2F)S1
inactive: [1] -0.15% | [2] 7.3% | [3] -14.6% | [4] 8.15% | [5] 1.75% | [6] 2.65%

c1ccc(CCNCc2ccc(CNCCc3ccccc3)cc2)cc1
inactive: [1] -5.75% | [2] -23.9% | [3] -12.2% | [4] 5.05% | [5] -0.25% | [6] 3.45%

Cc1ccc(NC(=O)C(=O)CC(=O)c2c(C)n([O-])c3ccccc3[n+]2=O)cc1
inactive: [1] 5.65% | [2] 6.95% | [3] -6.5% | [4] 16.4% | [5] -1.55% | [6] 17.4%

O=S(=O)(Nc1cccc(Cl)c1)c1ccc(Cl)cc1
active: [1] 99.7% | [2] 99.8% | [3] 99.8% | [4] 99.6% | [5] 99.7% | [6] 99.7%

CCn1c2ccccc2c2cc(/C=N/N=C/c3ccc4c(c3)c3ccccc3n4CC)ccc21
inactive: [1] -17.8% | [2] 5.15% | [3] -11.6% | [4] -13.7% | [5] -1.8% | [6] -18.9%

c1ccc(-c2nc3n(n2)CCC(c2ccccc2)S3)cc1 (stereo not drawn)
inactive: [1] -7.95% | [2] -18.1% | [3] -15.5% | [4] 3.9% | [5] 6.1% | [6] -8.75%

CCOC1(OCC)C2(Cl)C(Cl)=C(Cl)C1(Cl)C1CCCC12 (stereo not drawn)
inactive: [1] 23.7% | [2] 3.75% | [3] 11.5% | [4] 17.1% | [5] -12.7% | [6] 20.6%

CNCCC(Oc1ccccc1OC)c1ccccc1 (stereo not drawn)
inactive: [1] 30.2% | [2] 8.9% | [3] -1.2% | [4] 10.8% | [5] 5.25% | [6] 19.1%

CC1(C)CC(OP(=O)(OC2CC(C)(C)N(O)C(C)(C)C2)c2ccccc2)CC(C)(C)N1O
inactive: [1] 32.1% | [2] 8.45% | [3] 11.1% | [4] -21.1% | [5] 6.3% | [6] 6.5%

COC(=O)c1ccccc1O
inactive: [1] -3.4% | [2] 2.25% | [3] -7.9% | [4] -39.4% | [5] 1.25% | [6] -19.5%

CCOc1ccccc1NC(=O)C(=O)C(/C(=N/N)C(=O)OC)c1nc2ccc([N+](=O)[O-])cc2[nH]c1=O (stereo not drawn)
inactive: [1] 16.9% | [2] -10% | [3] 5.7% | [4] 15.4% | [5] -1.35% | [6] 9.25%

COc1ccc(/C=C2/C(=O)N(c3ccccc3)N=C2C)cc1
inactive: [1] 22.2% | [2] -2.2% | [3] 17.3% | [4] 0.4% | [5] 16.7% | [6] 22.1%

Cc1ccc(NC(=O)CC2C(=O)Nc3ccccc3S2=O)c(C)c1 (stereo not drawn)
inactive: [1] -7.85% | [2] -24.9% | [3] 4.45% | [4] 20.4% | [5] 15.8% | [6] -5.55%

O=C1c2ccccc2C(=O)c2cc(C[n+]3ccccc3C3OCCO3)ccc21
inactive: [1] 19% | [2] 7.2% | [3] 42.2% | [4] 15.8% | [5] -0.8% | [6] 2.55%

CSCCC(NC(=O)OC(C)(C)C)C(=O)NCCNc1ccc(NCCNC(=O)C(CCSC)NC(=O)OC(C)(C)C)c2c1C(=O)c1ccccc1C2=O (stereo not drawn)
inactive: [1] 19.4% | [2] 7.9% | [3] -24.2% | [4] 3.85% | [5] -9.5% | [6] -43.3%

Cc1cc(C)c(F)c(C)c1N
inactive: [1] -32.5% | [2] 17.6% | [3] -22% | [4] -19.4% | [5] -22.1% | [6] -4.3%

COc1cc(NCCNCC(C)(C)C)c2ncccc2c1
inactive: [1] 11.7% | [2] 18.7% | [3] 22.1% | [4] 11.8% | [5] 33.5% | [6] 0.5%

O=P(c1ccccc1)(c1ccccc1)N1CC1c1ccccc1 (stereo not drawn)
inactive: [1] 8.95% | [2] 12.9% | [3] 3.2% | [4] -3.45% | [5] 4.6% | [6] 10.1%

Oc1ccc(Cl)cc1C1=NC(/N=C\c2ccccc2)=NC(c2ccccc2)C1 (stereo not drawn)
inactive: [1] -0.7% | [2] -4.05% | [3] -43% | [4] -8.1% | [5] -36.8% | [6] -45%

CCOC(O)(NC(=O)C(C(F)(F)F)C(F)(F)F)C(F)(F)F (stereo not drawn)
inactive: [1] 6.05% | [2] -18.1% | [3] -33.4% | [4] -9.45% | [5] -12.4% | [6] -26.9%

CC1CCc2cc(Br)ccc2N1N (stereo not drawn)
inactive: [1] 33.1% | [2] 0.85% | [3] -5.35% | [4] 9.8% | [5] -4.8% | [6] 27.8%

CCOC(=O)C(CCSC)(CCN(C)Cc1ccccc1)C(=O)OCC
inactive: [1] -23.1% | [2] -3.05% | [3] -6.9% | [4] -0.9% | [5] 8.85% | [6] -3.3%
